# VP16 counter = inhibits Gal4-VP16 luciferase reporter, ROR gamma counter-screen. Drosophila S2 Gal4-VP16 UAS-luciferase, luminescence, 20 h. Potency, µM (top dose mostly 53.6 µM), for the others: at the top dose activity, negative = inhibition, actives largely listed as inhibitors. 310,000 tested, 3.5% active. AID 2546;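 further: Gal4-VP16 expression switched on by copper sulfate through the metallothionein promoter; on the % scale 0 is the no-effect control and ±100 the full control effect; nearly all actives have a fitted effect of over 50% in size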
# RORgamma inh = blocks mouse ROR gamma transcriptional activity; AID 2551; P51450; Drosophila S2 Gal4-RORgamma UAS-luciferase reporter, 20 h; Potency, µM (highest dose often 53.6 µM), for inactives: at the highest dose activity change, negative = inhibition, hits mostly inhibitors; 310,000 tested, 5.4% active; further: on the % scale 0 is the no-effect control and ±100 the full control effect; nearly all actives have a fitted effect of over 60% in size
# Target sequence (P51450 whole entry, looked up, the tested form may be a part): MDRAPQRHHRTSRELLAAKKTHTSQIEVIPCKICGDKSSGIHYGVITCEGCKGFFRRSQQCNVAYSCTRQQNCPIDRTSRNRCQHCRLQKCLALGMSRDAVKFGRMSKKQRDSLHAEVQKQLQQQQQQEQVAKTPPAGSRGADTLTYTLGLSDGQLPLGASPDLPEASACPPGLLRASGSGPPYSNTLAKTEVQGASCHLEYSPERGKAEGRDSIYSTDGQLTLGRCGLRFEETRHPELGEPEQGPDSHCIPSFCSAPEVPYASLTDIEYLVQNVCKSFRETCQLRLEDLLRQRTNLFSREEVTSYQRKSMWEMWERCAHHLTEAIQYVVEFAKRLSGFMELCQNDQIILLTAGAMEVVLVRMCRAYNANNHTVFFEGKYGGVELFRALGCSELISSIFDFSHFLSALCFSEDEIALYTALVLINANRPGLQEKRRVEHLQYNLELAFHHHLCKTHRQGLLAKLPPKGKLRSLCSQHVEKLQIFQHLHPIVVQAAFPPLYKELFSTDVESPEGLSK
#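 A Gal4/UAS one-hybrid system in insect cells: metallothionein-promoter Gal4–ROR gamma fusion plus Photinus luciferase reporter. Copper sulfate 700 uM final, 20 hr ambient incubation, luminescent detection after 10 min with reagent.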
# Epigenetic derep = epigenetic control regulation, reporter derepression. Potency, µM (top dose mostly 53.9 µM), for the others: at the top dose GFP activation, hits mostly activators. 280,000 tested, 0.2% active. AID 1865. murine LDR cells, GFP reporter derepression, 30 h; further: % of control where 0% means no effect; nearly all actives have a fitted effect of over 60% in size
#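 Murine LDR cells carrying a silenced, genomically integrated CMV-driven GFP reporter were exposed to compound for 30 hours at 37 C. After PBS washes, GFP-positive cells (20–120 um objects) were counted by laser-scanning microplate cytometry.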
# PINK1 expr mod = PINK1 expression modulation. PINK1 immunofluorescence, high-content cytometry, 24 h. Potency, µM (highest dose often 76.6 µM), for inactives: at the top dose activation (PINK1 increase), most hits filed as activators. 410,000 tested, 0.2% active. AID 624263; active means well fitted activation curve with a large enough effect; inconclusive means small, poorly fitted or top-dose-only effect; cell line not stated here; further: % of control where 0% means no effect; nearly all actives have a fitted effect of over 65% in size
#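 Stable cell line, 250 cells/well, 12 h attachment; compounds pinned at 5 concentrations, 24 h; CCCP control. Fixed with nuclear dye, primary antibodies 12 h at 10 degrees C, secondary plus cell stain; laser-scanning cytometer read.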
# Sfp PPTase inh = Sfp phosphopantetheinyl transferase inhibition | Q9F4F7 | Biochemical Sfp PPTase activity, qHTS | Potency, µM, for inactives: largest response in the series, negative = inhibition, hits mostly inhibitors | 310,000 tested, 3.5% active | AID 1490;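 further: the enzyme is Sfp with the accession as filed and its product quenches rhodamine fluorescence; 0% = enzyme reaction without inhibitor and -100% = no enzyme wells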
#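 Sfp 15 nM + cpd, 15 min RT; start w/ rhodamine-CoA 5 uM, BHQ-2-YbbR 12.5 uM (final); 50 mM Hepes pH 7.6, 10 mM MgCl2, 0.01% NP-40, 0.01% BSA; read 525/598 nm at 0 and 30 min.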
# ClpP mod = qHTS Assay for Activators of ClpP | AID 651965, 2013 | purified B. subtilis ClpP, FRET peptide cleavage, 20 min | 340,000 tested, 1.9% active | Potency, µM (series often up to 57.5 µM), without a hit: top-dose activity change, negative = active | ATP-dependent Clp protease proteolytic subunit (Bacillus subtilis (strain 168)), P80244; active means well fitted falling curve with a large enough effect; inconclusive means small, poorly fitted or top-dose-only effect; inactive means no such curve, though single readings can be large or run the other way; further: the source files actives as falling curves though it sought activators and does not explain the sign; nearly all actives have a fitted effect of over 65% in size
#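 ClpP 10 microg/mL final, pH 8 Tris/KCl buffer with BSA, glycerol, Tween-20; compound pinned in; FRET-FV substrate; RT 20 min; Ex320/Em430; ΔFRET vs ADEP 5.8 microM, DMSO, no enzyme.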
# * hit, by the source's call; ? = inconclusive; nt = no result shown; [ ] = dose if it differs, or a comment. Sampled rows, rich in hits. Any-hit rate of the full collection: about 8.1%. Unless noted, the call rests on the fitted dose curve; in most records, active means well fitted curve in the direction sought with a large enough effect; inconclusive means small, poorly fitted or top-dose-only effect, or another doubt; inactive means no such curve, though single readings can be large; an effect the other way counts as inactive or inconclusive. Potency means the concentration at half of the fitted maximal effect.
SMILES,VP16 counter,RORgamma inh,Epigenetic derep,PINK1 expr mod,Sfp PPTase inh,ClpP mod
COC(=O)c1[nH]c2cc(OC)ccc2c1NC(=O)CCN1CCN(c2cccc(C)c2C)CC1,-25%,0%,-7%,1%,1%,25µM*
CCOc1ccc(CCNC(=O)c2cn(-c3ccc(OC)cc3)c(=O)c3ccccc23)cc1OCC,nt,nt,1%,5%,nt,-15%
c1ccc(-c2noc(-c3ccc4ccccc4c3)n2)nc1,2.2µM*,2.5µM*,-1%,-3%,-13%,5%
N#C/C(=C\c1ccc(O)c(O)c1)C(=O)NCCCCc1ccccc1,32µM*,?,9%,nt,79µM*,nt
COc1cc(NC(=O)c2cc3sccc3n2C)cc(OC)c1,?,?,2%,20%[38.3 µM],50µM*,-3%
Cc1c(C(=O)OC2CCCCC2)sc2nc[nH]c(=O)c12,nt,?,0%,13%[38.3 µM],20%,28µM*
COc1ccc(C)cc1NC(=S)NNC(=O)c1c(Br)cnn1C,-19%,2µM*,-1%,1%,2%,nt
CCCSc1nnc2[nH]c(=O)cc(C)n12,nt,nt,2%,3%,nt,-1%
Cc1ccc(C)c(NC(=S)N(Cc2ccco2)C(C)c2cccs2)c1 (stereo not drawn),5µM*,2.5µM*,0%,1%,?,0%
CCC(C)Nc1ncnc2c1cnn2-c1ccc(F)cc1 (stereo not drawn),nt,nt,3%,1%,nt,-18%
COc1ccc(CCNC(=O)c2cc(=O)[nH]c3ccc(S(=O)(=O)N4CCCCC4)cc23)cc1OC,nt,nt,7%,1%,nt,-3%
O=C(c1cn(C2CCCN(Cc3cccc(Oc4ccccc4)c3)C2)nn1)N1CCCC1 (stereo not drawn),nt,nt,nt,0%,nt,nt
COc1ccc(/C=N/NC(=O)c2ccoc2C)cc1COc1c(C)cccc1C,?,11µM*,1%,15%,8%,0%
COc1ccc(/C=C/c2nc3ccccc3c(=O)n2-c2cccc(C(F)(F)F)c2)cc1,nt,nt,1%,5%,nt,3%
CCN1CCN(CCCNC(=O)c2ccc(/C=C3/Oc4ccccc4N(Cc4cccc(C)c4)C3=O)cc2)CC1,-3%,-2%,nt,2%,40µM*,4%
COc1ccc2c(c1)OC(C)CN(CC(=O)NCc1cn[nH]c1-c1ccc(F)cc1)C2 (stereo not drawn),nt,nt,nt,0%,nt,nt
COc1ccc(-c2csc3nc(-c4cccnc4)nc(Cl)c23)cc1OC,-8%,-21%,0%,10%,25µM*,nt
CC(C)C1C(=O)Nc2ccc(S(=O)(=O)NCCc3ccc(Cl)cc3)cc21 (stereo not drawn),nt,nt,-1%,-2%,nt,4%
O=c1c(Cl)c(N2CCCCC2)cnn1-c1nc2ccccc2[nH]1,1.3µM*,0.89µM*,-2%,-1%,11%,-2%
S=C(NC1CCCC1)NC1CCCC1,?,2.5µM*,1%,2%,20%,-1%
Cc1cccn2c(=O)c(C(=O)NC3CCCCC3)c(O)nc12,8%,-36%,nt,8%,8%,-13%
C=CCNC(=S)N/N=C(\C)c1cccnc1,20µM*,3.2µM*,-1%,-1%,16µM*,-1%
COc1ccc(CNc2nc(-c3ccc(C(=O)N(C)C)cc3)nc3ccccc23)c(OC)c1,-5%,?,10%,1%,?,nt
COc1ccc2c(c1)CCc1cnc(-n3ncc(C(=O)NC4CCOC4)c3C3CC3)nc1-2 (stereo not drawn),nt,nt,nt,2%,nt,nt
O=C(C(=S)N1CCOCC1)c1c[nH]c2ccccc12,2%,9%,2%,4%,11µM*,1%
CC(=O)c1cccc(NC(=S)NC(=O)c2ccc(Br)cc2)c1,10µM*,5.6µM*,0%,?,-22%,1%
CCc1nc2cc(C(=O)N(C)CC3COCCO3)cc(NC(=O)c3ccccc3OC)c2n1C (stereo not drawn),nt,nt,nt,1%,nt,nt
COc1cccc(-c2nn(C)c3sc(C(=O)NCc4ccccn4)cc23)c1,-20%,12%,1%,-1%,5%,28µM*
COc1ccc(NC(=O)/C(C#N)=C/c2ccc(C)o2)cc1,nt,nt,-1%,4%,nt,0%
CCc1ccc(S(=O)(=O)ON2C(=O)c3ccccc3C2=O)cc1,-6%,14%,-1%,0%,18µM*,nt

# Screening data as filed in PubChem BioAssay.
